# From PubChem BioAssay AID1476 (National Center for Advancing Translational Sciences (NCATS), 2009)
# Hit rate of the full screen: of about 200,000 compounds, about 4,500 (2.2%) were called active. Inconclusive results (about 12%) are left out. Calls come from the whole dose curve; as a rule, active = well fitted inhibition curve with a large enough effect; inconclusive = small, poorly fitted or top-dose-only effect, or effect the other way; inactive = flat fitted curve, though single readings scatter. Shown is part of a subset that was picked to be rich in actives.
# Molecular target: Cruzipain (Trypanosoma cruzi) (UniProt P25779)
# Assay: qHTS Assay for Promiscuous and Specific Inhibitors of Cruzain (without detergent); note: nearly all actives have a fitted effect of over 40% in size;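 for max response, negative = inhibition: plate controls were enzyme without inhibitor for no effect and buffer without enzyme for full effect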
# Settings: purified cruzain, Z-FR-AMC fluorescence, no detergent
# Method in brief: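 Purified cruzain at 1.5 nM, pre-incubated 15 min with compound at room temperature in 100 mM sodium acetate pH 5.5, 5 mM DTT, 0.00005% Triton X-100. Reaction started with 2 uM Z-FR-AMC; AMC fluorescence increase over 60 s gives rate.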
# Potency is the fitted concentration of half-maximal effect.
# Sequence of Cruzipain (Trypanosoma cruzi) (P25779 123-467 limits assumed): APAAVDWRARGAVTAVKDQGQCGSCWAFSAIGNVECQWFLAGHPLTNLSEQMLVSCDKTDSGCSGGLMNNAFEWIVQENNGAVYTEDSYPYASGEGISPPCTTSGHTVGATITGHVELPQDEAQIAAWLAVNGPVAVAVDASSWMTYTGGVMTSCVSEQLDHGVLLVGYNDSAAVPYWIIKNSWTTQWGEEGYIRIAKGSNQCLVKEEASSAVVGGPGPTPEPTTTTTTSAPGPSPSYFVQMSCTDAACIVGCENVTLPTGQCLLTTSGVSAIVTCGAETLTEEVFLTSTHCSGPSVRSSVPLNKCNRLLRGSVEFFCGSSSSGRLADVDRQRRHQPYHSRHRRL
SMILES,"max response, negative = inhibition",Potency
CN1C(=O)c2ccccc2Sc2ccc(NC(=O)Cc3ccc(Cl)cc3)cc21,14.1% (inactive),–
O=C(Nc1nc2ccc(F)cc2s1)c1nc(SCc2ccccc2F)ncc1Cl,1.9% (inactive),–
CCOC(=O)c1cn(CC(=O)Nc2ccc(C(C)C)cc2)nn1,3.14% (inactive),–
CN(Cc1ccccc1)c1ccc(-c2nc(-c3ccccc3)no2)cc1[N+](=O)[O-],-0.924% (inactive),–
COc1ccc(Cl)cc1NC(=O)CCC(=O)c1ccc(C)cc1,4.58% (inactive),–
O=C(CSc1nnc(Nc2ccccc2)s1)Nc1cccnc1Cl,-18% (inactive),–
Cc1ccc(-c2c3c(=O)n(C)c(=O)n(C)c3cn2-n2cnnc2)cc1,–,12.6 µM (active)
CC(=O)Nc1cccc(NC(=O)c2c(-c3ccccc3)noc2C)c1,2.43% (inactive),–
Cc1ccc(-c2nnc(SCC(=O)NCc3ccccc3)nc2-c2ccc(C)cc2)cc1,-17.5% (inactive),–
O=C(CCS(=O)(=O)c1ccccc1)N(Cc1cccnc1)c1nc2c(F)cccc2s1,15.4% (inactive),–
O=S(=O)(c1ccc2nc(N3CCN(c4cccc(Cl)c4)CC3)ccc2c1)N1CCCCC1,-14.3% (inactive),–
CCn1c(C)nc2cc(C(=O)NNS(=O)(=O)c3ccc(C)cc3C)ccc21,9.43% (inactive),–
Fc1ccc(CN2CCc3nc(Nc4ccccc4)ncc3C2)cc1F,-18.7% (inactive),–
O=[N+]([O-])c1ccc(N2CCN(S(=O)(=O)c3ccc4ccccc4c3)CC2)cc1NCc1ccco1,–,7.94 µM (active)
CCc1ccc(NC(=O)CN2CCSc3ccc(S(=O)(=O)N4CCCC4)cc32)cc1,-26.3% (inactive),–
O=[N+]([O-])c1ccc(N2CCN(S(=O)(=O)c3ccccc3)CC2)cc1N1CCc2ccccc2C1,–,7.94 µM (active)
N#CCSc1nc2c(c(=O)n1Cc1ccccc1)C1(CCCC1)Cc1ccccc1-2,–,12.6 µM (active)
CCOC(=O)C1=C(C)Nc2sc(C(=O)c3ccc(Br)cc3)c(N)c2C1c1ccc(C(=O)OC)cc1 (stereo not drawn),–,10 µM (active)
Cc1ccc(Cl)cc1NC(=O)NC1COc2ccccc2C1 (stereo not drawn),-7.18% (inactive),–
COc1ccccc1N1CCN(c2ncnc3onc(-c4cccc(Cl)c4)c23)CC1,9.06% (inactive),–
COc1ccccc1-c1noc(CSc2nnc(-c3ccccc3)n2-c2ccc(C)c(C)c2)n1,-9.67% (inactive),–
Cc1ccccc1C(=O)NNC(=O)CN1C(=O)c2ccccc2C1=O,-8.81% (inactive),–

SMILES,"max response, negative = inhibition",Potency
COc1cccc(CNC(=O)c2ccc3c(c2)N(Cc2ccc(C(F)(F)F)cc2)C(=O)c2ccccc2S3)c1OC,–,10 µM (active)
Cc1ccc(Nc2c(-c3ccc(C)cc3)nc3cnccn23)cc1,5.6% (inactive),–
CCc1nn(CCCC(=O)NCc2ccccc2OC)c(=O)c2cc3occc3n12,-6.49% (inactive),–
O=C(Nc1nc2ccccc2s1)c1ccc2c(c1)OCO2,-5.87% (inactive),–
CC(Oc1ccc(-c2ccccc2)c(F)c1)c1ccn(S(=O)(=O)c2cccc3ccccc23)n1 (stereo not drawn),–,12.6 µM (active)
CCC(=O)Nc1ccc2nc(SCC(=O)N3CCc4ccccc43)sc2c1,26.9% (inactive),–
COCCNC(=O)c1ccc2c(c1)N=C(C)c1cc(C)ccc1S2,12.7% (inactive),–
Cc1cccc(C(=O)Nc2ccc(-c3nc4ncccc4o3)cc2C)c1,-6.61% (inactive),–
Cc1ccc(S(=O)(=O)N(CC(=O)Nc2ccc(Cl)cc2Cl)c2ccccc2C)cc1,-29.7% (inactive),–
C=CCNc1nnc(SCC(=O)N2CCCCC2)c2ccccc12,–,20 µM (active)
CCOC(=O)C1=C(O)CSC1=Nc1cccc(Cl)c1,-9.26% (inactive),–
CCOc1ccc(NC(=O)C(=O)NCCc2csc3nc(-c4ccccc4F)nn23)cc1,-1.02% (inactive),–
Cc1cccc(-n2c(SCC(N)=O)nc3c(c2=O)C2(CCCCC2)Cc2ccccc2-3)c1,-0.318% (inactive),–
O=C(Nc1nncs1)c1cccc(S(=O)(=O)N2CCCCC2)c1,0.0572% (inactive),–
Cc1ccc2oc(=O)c3cnn(CC(=O)N4CCN(c5cccc(Cl)c5)CC4)c3c2c1,-11.7% (inactive),–
COc1ccc(CNC(=O)Cn2nnc(-c3ccccc3F)n2)cc1,-5.04% (inactive),–
Clc1ccccc1CSc1nnc(-c2ccco2)c(-c2ccco2)n1,–,15.8 µM (active)
O=C(CN1CCN(c2ccc(Cl)cc2)CC1)N1CCCC1,-5.28% (inactive),–
COc1ccccc1CNC(=O)CCn1c(=O)c2ccccc2n(CC(=O)Nc2ccc(Br)cc2F)c1=O,-7.67% (inactive),–
CCCN(CCC)CCCNC(=O)Cn1cc2c(n1)-c1c(oc(C(=O)N3CCCC3)c1C)CC2,2.15% (inactive),–
COCCNc1ncnc2c1c(-c1ccccc1)cn2-c1ccc(C)c(Cl)c1,6.98% (inactive),–
CCS(=O)(=O)N1CCc2cc(C(=O)NCc3ccc(OC)cc3)ccc21,-7.6% (inactive),–

SMILES,"max response, negative = inhibition",Potency
Brc1ccc(/C=N/N2CCN(C3c4ccccc4-c4ccccc43)CC2)s1,–,12.6 µM (active)
CCOC(=O)c1c(NC(=O)c2cc(-c3ccc(Cl)cc3)on2)sc2c1CCCC2,3.1% (inactive),–
COc1cc(C(=O)NCC(c2ccc(Cl)cc2)N2CCOCC2)cc(OC)c1OC (stereo not drawn),9.67% (inactive),–
COC(=O)c1sccc1N/N=C(\C)c1ccc(F)c(Cl)c1,–,20 µM (active)
CCOc1ccc(NC(=O)Cn2c(C)ccc(C#N)c2=O)cc1,-12.5% (inactive),–
CC(C)(C)C1C/C(=C/c2ccco2)C(=O)/C(=C/c2ccco2)C1 (stereo not drawn),22.8% (inactive),–
N#Cc1ccc(-c2ccc(Cl)cc2)nc1Oc1ccc(F)cc1,–,25.1 µM (active)
COC(=O)C(C)N(C#N)c1nc(C)nc(C)n1 (stereo not drawn),1.82% (inactive),–
O=C(COc1ccccc1)NCCc1nc2ccccc2[nH]1,–,1 µM (active)
CCC(=O)N1CCc2cc(CNS(=O)(=O)c3ccc(Br)s3)ccc21,-2.98% (inactive),–
COc1ccc(CCNC(=O)CN2CCC(n3nnc4cc(F)ccc43)CC2)cc1OC,14.7% (inactive),–
O=S(=O)(Nc1ccc2nc(-c3cccc(Cl)c3)oc2c1)c1ccccc1,5.84% (inactive),–
COc1cccc(NC(=O)c2ccc(Cn3cc([N+](=O)[O-])cn3)o2)c1,3.2% (inactive),–
O=C(CCCCn1c(=O)[nH]c2ccccc2c1=O)NCc1ccc2c(c1)OCO2,8.55% (inactive),–
Cc1ccc(C(=O)COC(=O)C(Cc2c[nH]c3ccccc23)NC(=O)c2ccc(Br)cc2)cc1 (stereo not drawn),–,12.6 µM (active)
Cn1cc(/C=C/c2nc3ccccc3c(=O)n2-c2ccccc2)c2ccccc21,10.3% (inactive),–
CCOC(=O)C1CCN(c2nc3c(S(=O)(=O)c4ccc(CC)cc4)nnn3c3ccc(Cl)cc23)CC1,-25.4% (inactive),–
Cc1ccc(CCNC(=O)Cn2c(-c3cccs3)cc3cc(F)ccc32)cc1,–,15.8 µM (active)
O=C1N(Cc2ccccc2)c2ccc(Cl)cc2C1(O)c1c[nH]c2ccccc12 (stereo not drawn),18.9% (inactive),–
Cc1ccc(-c2nc3ccccc3[nH]2)cc1N,0.934% (inactive),–
CCCCN(CC)C(=O)c1c[nH]c2ccc(S(=O)(=O)Nc3cccc(OC)c3)cc2c1=O,-1.35% (inactive),–
Cc1ccc(S(=O)(=O)N2CC(=O)Nc3ccccc32)cc1C,2.47% (inactive),–

SMILES,"max response, negative = inhibition",Potency
CCOC(=O)c1cccc(NS(=O)(=O)c2cc(-c3cnc(C)o3)ccc2OC)c1,1.23% (inactive),–
COCCNC(=O)c1ccc2c(c1)N(Cc1cccc(Cl)c1)C(=O)c1ccccc1S2(=O)=O,9.95% (inactive),–
COc1ccccc1N1CCN(C(=O)Cn2nnc(-c3cccs3)n2)CC1,-5.5% (inactive),–
CC1Cc2ccccc2N1C(=O)CSc1nc2ccccc2o1 (stereo not drawn),-7.1% (inactive),–
CCn1c(SCC(=O)N/N=C/C=C/c2ccccc2[N+](=O)[O-])nnc1-c1ccccc1,-1.88% (inactive),–
COCCCNC(=S)NC(=O)c1ccc([N+](=O)[O-])cc1,-9.94% (inactive),–
COc1ccc(CCNC(=O)Cn2c(=O)n(-c3ccccc3)c(=O)c3c(C)c(C)sc32)cc1OC,-8.34% (inactive),–
Cn1nc(-c2ccccc2)c(CSc2cccc(Cl)c2)c1Cl,2.52% (inactive),–
O=C(c1ccc(Cl)cc1)c1cnc(Nc2ccccc2)s1,–,15.8 µM (active)
Cc1ccc(-c2nn3c(=O)cc(CN4CCN(C(=O)Nc5cccc(C(F)(F)F)c5)CC4)nc3s2)cc1,-9.63% (inactive),–
CCc1nnc(SCc2nc(-c3cccc(C)c3)oc2C)c2cc3sc(C)cc3n12,-17.8% (inactive),–
COc1ccccc1NC(=O)CN1C(=O)c2ccccc2Sc2ccc(C(=O)N3CCCC3)cc21,4.29% (inactive),–
Cc1ccc(N2C(=O)C(Cc3ccccc3)NC2=S)cc1 (stereo not drawn),-8.99% (inactive),–
Clc1cccc(N=C2NN=C(c3ccc4c(c3)OCCO4)CS2)c1,–,10 µM (active)
Cc1[nH]c2ccccc2c1C(=O)COC(=O)C(C)C,3.26% (inactive),–
CC(=O)CCC(=O)c1ccc2ccccc2c1,1.86% (inactive),–
COc1ccc(C(=O)Nc2nc(-c3ccc(OC)cc3)c(-c3ccc([N+](=O)[O-])cc3)s2)cc1,–,7.94 µM (active)
Cc1ccc(C)c(NC(=O)Cn2ccn(-c3ccc(F)cc3)c(=O)c2=O)c1,-16.8% (inactive),–
Cn1c(=O)n(C)c2cc(NS(=O)(=O)c3ccc(F)cc3)ccc21,-10.1% (inactive),–
Cc1ccc(OCCCC(=O)Nc2ccc(N3CCOCC3)cc2)cc1,-0.526% (inactive),–
O=C(CCn1c(=S)[nH]c2ccccc2c1=O)NCCCN1CCCC1=O,7.76% (inactive),–
CN(C)CCNC(=O)/C(=C/c1cccc([N+](=O)[O-])c1)NC(=O)c1ccccc1,-6.18% (inactive),–
